According to PubChem BioAssay AID504832 (National Center for Advancing Translational Sciences (NCATS), 2011):
Hit rate of the full screen: of about 310,000 compounds, about 18,000 (5.8%) were called active. Another 22% or so got no clear call; they are omitted. This is one part of a sample in which actives are shown more often than they occur. Calls follow the shape of the dose curve; as a rule, active = well fitted inhibition curve with a large enough effect; inconclusive = small, poorly fitted or top-dose-only effect, or another doubt; inactive = no such curve, though single readings can be large or run the other way.

Test: Primary qHTS for delayed death inhibitors of the malarial parasite plastid, 48 hour incubation
Conditions: P. falciparum luciferase growth in erythrocytes; series mostly up to 28.7 µM; activity change, negative = inhibition: at the top concentration
Outline: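 First compound was added to culture medium, then infected red cells at 0.1% parasitemia and 2% hematocrit (final). After incubation at 37 C under 5% CO2, luciferase detection reagent was dispensed and light output recorded.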
% is scaled to controls: 0 for no effect and ±100 for the full control effect; potency is read from the fitted curve at half-maximal effect.

| Structure (SMILES) | activity change, negative = inhibition | Potency |
| --- | --- | --- |
| COC(=O)c1c(NC(=O)COc2ccc(Cl)cc2Cl)sc2c1CC(C)(C)NC2(C)C | – | 8.28 µM (active) |
| COCCNC(=O)c1ccc2nc(Cc3ccc(OC)c(OC)c3)oc2c1 | 4.16% (inactive) | – |
| CC(CC(=O)Nc1cc(C(F)(F)F)ccc1Cl)c1ccccc1 (stereo unspecified) | 5.12% (inactive) | – |
| Cc1cc(C)n2nc(C(=O)OCC(=O)N(CCC#N)c3ccc(F)cc3)nc2n1 | 11.8% (inactive) | – |
| O=C(NNc1ccccc1Cl)C(O)(c1cccc(C(F)(F)F)c1)c1cccc(C(F)(F)F)c1 | – | 3.29 µM (active) |
| CC1CN(C2CCCCC2)c2nc3c(c(=O)n(C)c(=O)n3C)n2C1 (stereo unspecified) | -9.99% (inactive) | – |
| COc1ccc(C2=NN(C(=O)CSc3nc(=O)n4ccc(C)cc4n3)C(c3ccc(C)cc3)C2)cc1 (stereo unspecified) | – | 9.28 µM (active) |
| C=CCc1cccc(/C=N/NC(=O)COc2ccc(-n3cnnn3)cc2)c1O | -22% (inactive) | – |
| COc1ccc(C(=O)NNC(=O)c2cc(C)[nH]n2)cc1 | 37.1% (inactive) | – |
| COC(=O)c1ccc(CNC(=O)C2CCC(=O)N(Cc3cccc(F)c3)C2)cc1 (stereo unspecified) | -0.0903% (inactive) | – |
| CS(=O)(=O)N1CCN(C(=O)c2cc3ccccc3oc2=O)CC1 | -0.673% (inactive) | – |
| Cc1cccc2cc(CN(C(=O)c3cccs3)c3ccccc3)c(=O)[nH]c12 | -0.703% (inactive) | – |
| CCOc1ccc(CN(C)C(=O)c2ccc(=O)[nH]c2)cc1 | -2.06% (inactive) | – |
| CCCCc1nc2cc(C(=O)N3CCCCC3CCO)ccc2o1 (stereo unspecified) | 30.8% (inactive) | – |
| O=C(/C=C\c1cn(-c2ccccc2)nc1-c1cccs1)N1CCOCC1 | 45.5% (inactive) | – |
| C/C(=N\NC(=O)c1cccc([N+](=O)[O-])c1)c1cccnc1 | 40.6% (inactive) | – |
| COc1ccc(-c2nnc(SC(C)C#N)o2)cc1 (stereo unspecified) | 27.5% (inactive) | – |
| COc1ccccc1N(C(=O)Cn1nnc2ccccc21)C(C(=O)NCc1ccco1)c1ccc(C)o1 (stereo unspecified) | – | 13.1 µM (active) |
| Cc1ccccc1CN1C[C@@H]2C[C@@H](c3cn(C)nc3-c3ccccc3)N3CCC[C@@]23C1=O | – | 6.57 µM (active) |
| COc1ccc(C(=O)OCC(=O)Nc2ccc3[nH]c(=O)[nH]c3c2)c(OC)c1OC | 2.5% (inactive) | – |
| O=C(N/C(=C\c1ccc([N+](=O)[O-])cc1)C(=O)N1CCOCC1)c1cccc(Br)c1 | -5.24% (inactive) | – |
| Cc1cccc(Cn2c(N3CCN(c4ccccc4)CC3)nc3c2c(=O)n(C)c(=O)n3C)c1 | -26.6% (inactive) | – |
| COc1ccc(-c2cc(C(=O)N3CCN(c4ccc(F)cc4)CC3)no2)cc1 | 1.13% (inactive) | – |
| O=C(NCC(c1ccco1)N1CCc2ccccc2C1)c1ccccc1Cl (stereo unspecified) | -23.2% (inactive) | – |
| COc1ccc(C(=O)CC(=O)c2ccc(C)cc2)c(O)c1 | -27% (inactive) | – |
| CCCc1cc(=O)n2[nH]c(C)c(-c3ccc(Cl)cc3)c2n1 | 11.8% (inactive) | – |

| Structure (SMILES) | activity change, negative = inhibition | Potency |
| --- | --- | --- |
| COc1ccc(CNC(=O)C2CCN(S(C)(=O)=O)CC2)cc1 | 0% (inactive) | – |
| COc1ccc(-c2[nH]ncc2CN(C)Cc2c(C)n[nH]c2C)c(OC)c1 | 10.8% (inactive) | – |
| COC(=O)c1sccc1NC(=O)c1ccc(Cl)cc1 | 12.9% (inactive) | – |
| O=C1N/C(=C/c2cccs2)C(=O)N1Cc1ccc(F)cc1 | -9.77% (inactive) | – |
| O=C(NCc1ccncc1)C(=O)NCC1OCCN1S(=O)(=O)c1ccc(Br)cc1 (stereo unspecified) | 9.05% (inactive) | – |
| CCC(C(=O)NCc1ccc(OC)cc1)n1nc(C)n2c(cc3occc32)c1=O (stereo unspecified) | -0.531% (inactive) | – |
| Cc1cccc(N(C)C(=O)c2cc(S(=O)(=O)N3CCCCC3)c[nH]2)c1 | 8.72% (inactive) | – |
| Cc1cccc2cc(CN(Cc3cccs3)C(c3nnnn3C3CCCC3)C(C)C)c(=O)[nH]c12 (stereo unspecified) | – | 2.62 µM (active) |
| Cc1nnc(SCC(=O)Nc2cccc(N)c2)n1-c1ccccc1 | 0% (inactive) | – |
| NS(=O)(=O)c1cccc(NC(=O)CC23CC4CC(CC(Br)(C4)C2)C3)c1 | 25.6% (inactive) | – |
| Cc1ccc(S(=O)(=O)N(CCCN(C)C)Cc2ccc3c(c2)OCO3)cc1 | 8% (inactive) | – |
| O=C(Nc1ccc(S(=O)(=O)N2CCCCC2)cc1)c1cnccn1 | 5.07% (inactive) | – |
| Cc1cccc(Nc2nnc(SCC(=O)c3c(N)n(C4CC4)c(=O)[nH]c3=O)s2)c1C | – | 11.7 µM (active) |
| COCCn1c(SCC(=O)Nc2nc(C)cs2)nnc1C(C)C | 4.19% (inactive) | – |
| CC(C)C(c1nnnn1Cc1ccccc1)N1CCC(C(N)=O)CC1 (stereo unspecified) | -13% (inactive) | – |
| CC(NS(=O)(=O)c1ccc(OCC(=O)N2CCCC2)cc1)c1ccccc1 (stereo unspecified) | -8.96% (inactive) | – |
| CN(c1ccccc1)S(=O)(=O)c1ccc(NC(=O)COc2ccccc2)cc1 | 28.6% (inactive) | – |
| C#CCOCCOCCOCCNc1nc(N2CCN(C(=O)CCCCCCCCCCNC(=O)[C@H](CCCCN)n3cc(C)nn3)CC2)nc(N2CCN(C(=O)CCCCCCCCCCNC(=O)[C@H](CO)n3cc(CCCSC)nn3)CC2)n1 | – | 0.586 µM (active) |
| CCS(=O)(=O)N1CCCC(C(=O)NCc2ccc(C)cc2)C1 (stereo unspecified) | -10.9% (inactive) | – |
| O=C(Cc1cccs1)Nc1cccc(-c2nc3ccccc3[nH]2)c1 | -15% (inactive) | – |
| O=C1NC[C@@H](Cc2ccc(O)cc2)N(CCc2cccc(F)c2)C1=O | -26.7% (inactive) | – |
| O=C(NCC(=O)N1CCN(c2ncc(C(F)(F)F)cc2Cl)CC1)c1ccc(Br)o1 | -23% (inactive) | – |
| Cc1ccc(NC(=O)c2nc[nH]c2C(=O)N[C@@H](CCCCNC(=O)OC(C)(C)C)C(=O)OC(C)(C)C)cc1 | – | 13.1 µM (active) |
| CCCC(C)c1nnc(NC(=O)C2CC(=O)N(c3ccc(OCC)cc3)C2)s1 (stereo unspecified) | 5.54% (inactive) | – |
| CCOc1ccc(-c2n[nH]c(C)c2-c2ccccn2)c(O)c1 | 6.15% (inactive) | – |
| Cc1ccc(C)c(NS(=O)(=O)c2c(C)[nH]c(C)c2C(=O)N2CCCCC2)c1 | -9.06% (inactive) | – |

| Structure (SMILES) | activity change, negative = inhibition | Potency |
| --- | --- | --- |
| Cc1ccc(-c2nnn(CC(=O)N(CCO)C(C(=O)NC(C)(C)C)c3ccncc3)n2)cc1 (stereo unspecified) | 22.3% (inactive) | – |
| Cc1ccc2c(c1)N(CC(=O)N1CCC(C)CC1)C(=O)c1cccnc1O2 | -21.1% (inactive) | – |
| Cc1ccccc1OCC(=O)Nc1ccc2c(c1)ncn2C | -39.5% (inactive) | – |
| Cc1cc(N/N=C\c2ccc(Br)cc2)nc(-n2nc(C)cc2C)n1 | – | 1.04 µM (active) |
| CC1CCCN(S(=O)(=O)c2ccc(N(C(=O)c3cnccn3)C(C(=O)NC3CCCCC3)c3cccs3)cc2)C1 (stereo unspecified) | – | 11.7 µM (active) |
| O=C(N/N=C/c1cccc(OC(=O)c2ccc([N+](=O)[O-])cc2)c1)c1cccnc1 | 13% (inactive) | – |
| Cc1ccc(NC(=O)COc2ccc(-n3ccnc3)cc2)cc1Cl | – | 9.28 µM (active) |
| O=C(c1c(F)cccc1Cl)N1CCN(c2ccccn2)CC1 | 8.9% (inactive) | – |
| Nc1cccc(-c2cc(-c3ccccc3)nc(-c3cccc(N)c3)n2)c1 | – | 10.4 µM (active) |
| O=C(NCc1ccccc1Cl)C(=O)NCC1CCCN1S(=O)(=O)c1cccs1 (stereo unspecified) | – | 14.7 µM (active) |
| O=C(CSc1n[nH]c(=O)n1-c1ccccc1)Nc1ccccc1C(F)(F)F | -17.8% (inactive) | – |
| COc1ccc(NC2CCCN(C(=O)c3ccncc3)C2)cc1 (stereo unspecified) | -18.3% (inactive) | – |
| Cc1onc(-c2ccccc2)c1C(=O)N1CCOCC1 | 12.5% (inactive) | – |
| Nc1nc(NCc2ccccc2)n(-c2ccccc2)n1 | -9% (inactive) | – |
| O=c1c2c(nc3cc(-c4cccc(Cl)c4)[nH]n13)CCCC2 | 72.5% (inactive) | – |
| O=S(=O)(Nc1cc(S(=O)(=O)N2CCOCC2)ccc1N1CCCC1)c1cccs1 | 13.2% (inactive) | – |
| CCC(C)NC(=O)C1c2ccccc2C(=O)N1Cc1ccccc1 (stereo unspecified) | -1.99% (inactive) | – |
| CCOc1ccc(OCC(=O)OC(C)C(=O)NC2CCCCC2C)cc1 (stereo unspecified) | 2.72% (inactive) | – |
| O=C(O)/C=C/c1cn(-c2ccccc2)nc1-c1cccs1 | 43.4% (inactive) | – |
| COc1cc(C(=O)NCC(=O)NCCSc2ccc(Br)cc2)cc(OC)c1OC | 37.5% (inactive) | – |
| CN(CCc1ccccn1)C(=O)c1ccc(OC2CCN(CCc3ccccc3)CC2)cc1 | -14.2% (inactive) | – |
| COC(=O)c1ccc(CSc2ccccc2C)o1 | -1.17% (inactive) | – |
| C#CCOCCOCCOCCNc1nc(N2CCN(C(=O)CCCCCCCCCCNC(=O)Cn3cc(CCCCCN)nn3)CC2)nc(N2CCN(C(=O)CCCCCCCCCCNC(=O)[C@H](CO)n3cc(CCCSC)nn3)CC2)n1 | – | 2.94 µM (active) |
| CCc1ccc(N(C(=O)c2csnn2)C(C(=O)NC2CCCCC2)c2ccncc2)cc1 (stereo unspecified) | -0.523% (inactive) | – |
| CSc1ccc(S(=O)(=O)NCC(=O)OCC(=O)NC2(C#N)CCCCC2)cc1[N+](=O)[O-] | 36.9% (inactive) | – |
| CCN1C(=O)[C@H]2[C@@H](c3ccc(-c4ccc(OC)cc4)cc3)N[C@@](Cc3ccccc3)(C(=O)OC)[C@H]2C1=O | – | 9.28 µM (active) |

| Structure (SMILES) | activity change, negative = inhibition | Potency |
| --- | --- | --- |
| CN(C(=O)Cn1nnc(-c2ccc(F)cc2)n1)C1CCS(=O)(=O)C1 (stereo unspecified) | -28.7% (inactive) | – |
| CCC(=O)Nc1cccc(NC(=O)CSc2nnnn2C2CCCC2)c1 | -28.4% (inactive) | – |
| CCn1c(=S)sc2c(=O)n(CC(=O)Nc3cccc(Br)c3)c(C)nc21 | -6.08% (inactive) | – |
| Cc1ccc(CN(CC(=O)NC2CCCCC2)C(=O)c2csnn2)cc1 | 18.1% (inactive) | – |
| CC1CCCCN1CC(=O)NCc1ccc2c(c1)OCO2 (stereo unspecified) | 13.3% (inactive) | – |
| Cc1cc(NC(=O)CCC(=O)N(c2ccccc2)C(C(=O)NC2CCCC2)c2ccncc2)no1 (stereo unspecified) | -15% (inactive) | – |
| O=S1(=O)N=C(N(CCO)/N=C/c2ccccc2F)c2ccccc21 | -23.1% (inactive) | – |
| CCOc1ccc(-n2c(SCC(N)=O)nnc2-c2ccco2)cc1 | 12.9% (inactive) | – |
| CCO[C@H]1OC(C(=O)N2CCOCC2)=C[C@@H](c2ccc3c(c2)OCO3)[C@@H]1CCCO | 39.8% (inactive) | – |
| C=C(C)COc1ccc(-c2nc(N)ncc2-c2ccccc2OC)c(O)c1 | -82.5% (inactive) | – |
| COc1ccc(C)cc1N(C(=O)Cn1nnc(-c2ccc(C)o2)n1)C(C(=O)NC1CCCC1)c1ccncc1 (stereo unspecified) | – | 5.22 µM (active) |
| O=S(=O)(Nc1cc(Cl)ccc1N1CCOCC1)c1ccccc1Cl | – | 13.1 µM (active) |
| CCCCOCCCNC(=O)c1ccccc1OCC | – | 10.4 µM (active) |
| CC1CN(C(=O)COC(=O)c2cccc(NS(=O)(=O)c3ccccc3)c2)CC(C)O1 (stereo unspecified) | 15% (inactive) | – |
| COc1ccc(S(=O)(=O)NCc2ccc(C(=O)N(C)Cc3ccco3)cc2)cc1 | -0.0888% (inactive) | – |
| CC(C)N(Cc1ccccc1)C(=S)Nc1ccc(OC(F)F)cc1 | 14% (inactive) | – |
| CCC(C(=O)NC1CCCC1)N(C(=O)Cn1nnc(-c2ccc(C)o2)n1)c1ccc(OC)c(OC)c1 (stereo unspecified) | – | 10.4 µM (active) |
| CC1CCC(NC(=O)CNC(=O)c2ccc3ccccc3c2)CC1 (stereo unspecified) | 51.1% (inactive) | – |
| COc1cccc(N(C(=O)c2snc(C(N)=O)c2N)C(C(=O)NCC2CCCO2)c2c[nH]c3ccccc23)c1 (stereo unspecified) | – | 9.28 µM (active) |
| O=S(=O)(Nc1ccc(-c2ccc(N3CCOCC3)nn2)cc1)c1cc(Cl)ccc1Cl | -10.8% (inactive) | – |
| COC(=O)c1cnc(Nc2cc(C)ccc2OC)c2ccccc12 | – | 10.4 µM (active) |
| CC(=O)Nc1ccc(NC(=O)CSc2nnnn2C2CCCCC2)cc1 | 0.533% (inactive) | – |
| O=C(NCc1ccccc1)C1CCCN(S(=O)(=O)c2cccs2)C1 (stereo unspecified) | 14.9% (inactive) | – |
